Results: PubChem BioAssay (NCI)
About 83,000 compounds went through this panel and 20% of them were active in at least one assay; those are over-represented in the sample as a whole.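 Cells were grown in 96-well plates and exposed to the test compound at a single concentration for 48 hours; results are reported as percent growth, with values below 10 considered active.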 Values without a mark were called inactive. Active and inactive are the calls of the source.

How the values were obtained:
Assay in all cases: NCI-60 one-dose screen, 48 h (100 = growth as untreated, 0 = no growth, -100 = all killed)
Settings in all cases: 10 µM unless noted
NCI-H23 lung = tested on: NCI-H23 lung
NCI-H322M lung = tested on: NCI-H322M lung
HOP-62 NSCLC = tested on: HOP-62 NSCLC
HOP-92 NSCLC = tested on: HOP-92 NSCLC
NCI-H522 lung = tested on: NCI-H522 lung
A549/ATCC NSCLC = tested on: A549/ATCC NSCLC
786-0 renal = tested on: 786-0 renal
COLO 205 colon = tested on: COLO 205 colon
NCI-H460 lung = tested on: NCI-H460 lung

SMILES	growth (NCI-H23 lung)	growth (NCI-H322M lung)	growth (HOP-62 NSCLC)	growth (HOP-92 NSCLC)	growth (NCI-H522 lung)	growth (A549/ATCC NSCLC)	growth (786-0 renal)	growth (COLO 205 colon)	growth (NCI-H460 lung)
COc1cc(-c2noc(C[C@@H](NC(=O)OCc3ccccc3)C(C)C)n2)cc(OC)c1OC	96.9%	92.3%	94.4%	88.3%	92.1%	100%	101%	117%	–
Cn1nc(Nc2ccccc2)c(C(=O)NN)c1N	100%	97%	99.8%	111%	96.9%	98.3%	109%	104%	107%
O=S(=O)(Nc1ccc(-c2nc(-c3cccc(O)c3)c(-c3ccnc(Br)c3)[nH]2)cc1)c1ccccc1	16.2%	41.7%	33.1%	13.7%	25.5%	51.5%	17.7%	43.3%	–
O=C1[C@@H]2Cc3c([nH]c4ccccc34)[C@H](c3c(Cl)cccc3Cl)N2C(=O)CN1C1CCN(Cc2c(F)cccc2F)CC1	92.9%	89.1%	92.9%	75.9%	93%	92.3%	99.2%	90.6%	55.6%
CCCC(=O)NC(c1cccnc1)c1cc(Cl)c2cccnc2c1O (stereo not given)	44.7%	47.1%	32.2%	-5.51% (active)	16.8%	39.7%	50.9%	30.8%	25.3%
Cc1nn(-c2ccccc2)cc1/C=N/Nc1nc(Nc2ccccc2)nc(Nc2ccc(S(N)(=O)=O)cc2)n1	-14.9% (active)	9.11% (active)	9.43% (active)	-13% (active)	0.777% (active)	-28.7% (active)	-47.6% (active)	-22% (active)	-35.9% (active)
CS(=O)(=O)c1nccc(-c2c(-c3ccc(F)c(OCCc4ccccc4)c3)nc3sccn23)n1	100%	-26.9% (active)	103%	50.1%	-12.5% (active)	99%	98.2%	112%	28.8%
Nc1n[nH]c2cccc(C#Cc3cccc(NC(=O)c4cccc(OC(F)(F)F)c4)c3)c12	35.1%	77.3%	59.4%	-9.3% (active)	49.2%	71.4%	65.3%	49%	–
O=S(=O)(Nc1ccc2c(c1)OC(F)(F)O2)c1ccc(-c2cnc(C3CC3)o2)cc1	55.2%	83.3%	35.9%	66.7%	43.2%	47.7%	47.2%	47.4%	–
Cc1cc2nc(C(Cl)Cl)nc(-c3ccco3)n2n1	76.8%	23.3%	47.9%	79.5%	93.9%	3.5% (active)	96.2%	–	0.56% (active)
C=CCn1c(SCC(=O)Nc2ccc(OC)cc2)nnc1-c1ccc(Cl)cc1	81.1%	96.4%	101%	68.8%	83.4%	103%	104%	107%	104%
COc1ccc(/C=C/C(=O)c2nnn(-c3ccc(C(=O)O)cc3)c2C)cc1OC	105%	91.3%	107%	102%	88.4%	97.5%	98.4%	109%	107%
COc1cc(/C=N/Nc2ccnc3cc(Cl)ccc23)cc(OC)c1O	-42% (active)	-45.1% (active)	-78% (active)	-74% (active)	-73.8% (active)	-82.2% (active)	-87.5% (active)	72%	-63.9% (active)
CCn1c2ccc(/C=N/OCCCN(C)C)cc2c2cc(/C=N/OCCCN(C)C)ccc21	-5.99% (active)	-11.6% (active)	62.5%	30.6%	-60.5% (active)	-67.8% (active)	-42.5% (active)	-55.6% (active)	-3.59% (active)
CCNC(=O)Oc1ccc(/C(=C(/C)c2ccccc2)c2ccc(OCCN3CCCC3)cc2)cc1	74.6%	93.2%	–	61.9%	–	74.9%	36.7%	75.5%	76.2%
COc1ccc(NC2=C(Cl)C(=O)C(C)=C(C)C2=O)cc1	83.7%	100%	95.6%	-2.54% (active)	85.6%	98.3%	113%	109%	97.3%
CCCCCCCCCC[C@@H](C)[C@@H]1CC(=O)N[C@H]([C@@H](C)O)C(=O)N[C@@H](C)C(=O)N[C@H](C)C(=O)N[C@@H](CCC(N)=O)C(=O)N[C@H](Cc2ccc(O)cc2)C(=O)N[C@@H](C(C)CC)C(=O)O1 (stereo not given in full)	35.6%	89.1%	73.9%	43.3%	36.1%	47.6%	91.8%	66%	63.6%
CC(=O)Nc1ccc(C)c(Nc2cc(-c3ccc(-n4cccn4)cc3)[nH]n2)c1	67%	–	51.7%	113%	14.3%	60.2%	74.9%	67.1%	27.6%
O=C(/C=C/c1cccc(O)c1)c1ccc(O)cc1	72%	88.5%	79.9%	104%	65.6%	90.1%	85%	120%	92.8%
COc1cc(C2=NN(C(C)=O)C(c3ccc(N4CCOCC4)cc3)C2)cc(OC)c1OC (stereo not given)	86.8%	88.1%	91.8%	92.4%	89.7%	104%	95.5%	106%	103%
COc1ccc(C2C(C#N)=C(N)Oc3c2sc2ccc(C)cc32)cc1 (stereo not given)	43.7%	71.8%	30.1%	72.1%	-34.3% (active)	45.6%	42%	36.8%	15.2%
CCN1C(=O)N(CC)C2SC(N/N=C/c3ccc(OC)cc3)=NC21 (stereo not given)	24.6%	42.1%	48%	36.4%	17.1%	23.9%	19.6%	2.66% (active)	2.55% (active)
CC1OC(O[C@@H]2C(O)C(CO)OC(O[C@H]3COC(O[C@H]4CC[C@]5(C)[C@H]6CC[C@]78OC[C@@]9(CC[C@](C)(C=O)C[C@H]97)[C@H](O)C[C@@]8(C)[C@]6(C)CC[C@H]5C4(C)C)[C@@H](OC4OC(CO)[C@@H](O)[C@@H](O)[C@@H]4O)[C@@H]3O)[C@H]2OC2OC[C@@H](O)[C@@H](O)[C@@H]2O)[C@@H](O)[C@@H](O)[C@H]1O (stereo not given in full)	-15.2% (active)	-35.3% (active)	-74.6% (active)	15.5%	–	-63.3% (active)	-53% (active)	-37.7% (active)	74.1%
Cc1nc(-c2cc3ccccc3c(N3CCN(C)CC3)n2)cs1	99.9%	106%	98.1%	61.1%	94%	97.7%	93.2%	88.5%	103%
O=C1c2c(c3c4cccnc4[nH]c3c3ccc4ccccc4c23)C(=O)N1CCN1CCNCC1	81.6%	88%	63.6%	85.3%	81.8%	44%	52.7%	81.9%	32.6%
Cc1ccccc1NC1CC(=O)N(c2ccc(Cl)cc2Cl)C1=O (stereo not given)	102%	99%	103%	78%	95.7%	99.8%	94.2%	120%	104%
C/C=C/C=C1\C[C@H]2CO[C@H](O2)C1=O	93.9%	93.7%	96.9%	96.4%	95.6%	98.2%	102%	117%	104%
COc1ccc(C(=O)c2c(N)c(C#N)cn2-c2cccc(OC)c2)cc1	49.8%	–	30.6%	21.7%	3.14% (active)	42.9%	37.5%	25.3%	–
Cc1nn(-c2ccc(Br)cc2)c2nc(CCl)[nH]c(=O)c12	103%	104%	98.5%	101%	85.5%	96.9%	-88.8% (active)	103%	109%
